Data from PubChem BioAssay (NCATS).
Inconclusive results are not listed. A call without a number means that no potency is given here. Calls of active or inactive are those of the source. Calls come from the whole dose curve; as a rule, active = well fitted inhibition curve with a large enough effect; inconclusive = small, poorly fitted or top-dose-only effect; inactive = flat fitted curve, though single readings scatter.

Molecular target: Calcium and integrin-binding protein 1 (Homo sapiens) (UniProt Q99828)
Experiment: Primary qHTS for Identification of Calcium Integrin Binding Protein 1 (CIB1) Competitor (AID 1508620)
Settings: CIB1-GST / FITC-alphaIIb peptide fluorescence polarization; series mostly up to 114 µM
Method in brief: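 Fluorescence polarization competition: GST-tagged CIB1 (1 uM final) preincubated with compound 15 min at room temperature, then FITC-labelled alphaIIb peptide (100 nM final) added. After 15 min at room temperature, polarization read at Ex 480/Em 540.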
Potency is the fitted concentration of half-maximal effect.

Calcium and integrin-binding protein 1 (Homo sapiens), sequence (Q99828 whole entry, looked up): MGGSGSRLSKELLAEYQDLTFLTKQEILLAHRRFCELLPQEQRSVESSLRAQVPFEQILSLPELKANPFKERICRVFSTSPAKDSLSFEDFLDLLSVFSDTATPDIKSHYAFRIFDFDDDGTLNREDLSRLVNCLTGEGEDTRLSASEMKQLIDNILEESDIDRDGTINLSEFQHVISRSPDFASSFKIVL

Compound | Potency
COc1ccc(/C=C2/C(=O)Nc3ccccc32)cc1O | inactive
CN1CCc2ccc3c4c2[C@]1(C)Cc1cccc(c1-4)OCO3 | 39.8 µM (active)
N[C@@H](Cc1ccccc1)C(=O)Nc1ccc(Cl)cc1C(=O)c1ccc[nH]1 | inactive
Cc1cc2c(s1)c1cnn(Cc3cccc(F)c3F)c(=O)c1n2C | inactive
COc1ccc(NC(=O)c2[nH]c(C)c(C(C)=O)c2C)cc1S(=O)(=O)Nc1ccc(C#N)cc1 | inactive
Cc1cc(C)n2ncc(C(=O)Nc3ccncc3)c2n1 | inactive
N#Cc1ccc(N2CCN(S(=O)(=O)c3ccc4c(c3)CC(=O)N4)CC2)cc1 | inactive
COc1cc(-c2ccc3ncnc(NCC4CCCO4)c3c2)cc(OC)c1OC (configuration not stated) | inactive
Cc1ccnc(NC(=S)N2CCN(c3ccc(F)cc3)CC2)c1 | inactive
COc1cccc(-c2ccc(CNc3ccc(N4CCN(C(=O)OC(C)(C)C)CC4)cc3)o2)c1 | inactive
COc1cc(O)c(C(CC(=O)N2CCC(c3ccccc3)CC2)c2ccc(OC)c(OC)c2)c(OC)c1 (configuration not stated) | inactive
COc1ccc(C2=Nn3c(nnc3-c3cc(OC)cc(OC)c3)SC2)cc1 | inactive
COc1cc(O)c(C(CC(=O)N2CCCC(c3ccccc3)C2)c2ccc3c(c2)OCO3)c(OC)c1 (configuration not stated) | inactive
c1nc(NCCc2cnc[nH]2)c2cc(-c3ccoc3)ccc2n1 | inactive
CN1CCN(c2cccc(Nc3nn4c(=O)c5ccc(F)cc5nc4s3)c2)CC1 | inactive
NC(=O)C1CCN(c2nc(-c3cccs3)cs2)CC1 | inactive
CN(Cc1ccc(-c2ccccc2)cc1)c1nc(-c2ccccc2C(F)(F)F)nc2ccccc12 | inactive
